Test [1] deals with Paired box protein Pax-6 (Homo sapiens) (UniProt P26367). The test is described as follows: ATG_Pax6_CIS: Attagene CIS-FACTORIAL HepG2 Assay for human Paired Box 6 (PAX6) (AID 2282956). The following applies: HepG2 CIS-FACTORIAL PAX6 reporter transcription, RNA readout; actives raise or lower the signal. Put shortly: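 Read-out is reporter transcript level, measured by RT-PCR with fluorescent primer extension and capillary electrophoresis after 24 h dosing of transfected HepG2 cells. Activity in either direction fitted relative to DMSO control.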

Test [2] can be described thus: ATG_PXRE_CIS: Attagene CIS-FACTORIAL HepG2 Assay for human Pregnane X Receptor Element (PXRE) (AID 2282957). The following applies: HepG2 Attagene CIS-FACTORIAL PXRE reporter, mRNA; actives raise or lower the signal. Put shortly: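 Fluorescent capillary electrophoresis of amplified reporter cDNA gave the signal, collected 24 h after dosing HepG2 cells that held transfected cis-element reporter constructs.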

A short description of test [3]: ATG_PPRE_CIS: Attagene CIS-FACTORIAL HepG2 Assay for human Peroxisome Proliferator-activated Response Element (PPRE) (AID 2282958). The following applies: HepG2 PPRE cis-element reporter, Attagene transcription factor profiling; actives raise or lower the signal. Put shortly:
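Transcript-level reporter induction in transfected HepG2 cells after 24 h chemical exposure, quantified by fluorescence from RT-PCR products separated by capillary electrophoresis.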

A short description of test [4]: ATG_RORE_CIS: Attagene CIS-FACTORIAL HepG2 Assay for human RAR-related Orphan Receptor Element (RORE) (AID 2282959). The following applies: HepG2 Attagene cis-factorial RORE reporter, mRNA; actives raise or lower the signal. Put shortly:
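Multiplexed reporter assay measuring mRNA induction from a cis promoter element in transiently transfected HepG2 cells after 24 h treatment. Detection via RT-PCR and capillary electrophoresis fluorescence; DMSO serves as baseline.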

Test [5] is described as follows: ATG_Sox_CIS: Attagene CIS-FACTORIAL HepG2 Assay for human SRY-box transcription factor (SOX) (AID 2282960). The following applies: HepG2 Attagene cis-factorial SOX reporter, mRNA; actives raise or lower the signal. In a few lines:
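Cells were transfected with reporter constructs under cis-regulatory promoters, then exposed to chemicals for 24 h. Reporter transcripts were quantified by fluorescence after RT-PCR and capillary electrophoresis; activity was fitted in both directions against DMSO.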

Test [6] concerns the target Transcription factor Sp1 (Homo sapiens) (UniProt P08047). The experiment in a line: ATG_Sp1_CIS: Attagene CIS-FACTORIAL HepG2 Assay for human Specificity Protein 1 (Sp1) (AID 2282961). The following applies: HepG2 Sp1 cis-reporter transcription, actives raise or lower the signal. In a few lines: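 Measures mRNA induction of an Sp1-linked reporter in HepG2 cells 24 h post-dosing. Multiplexed reporters read by RT-PCR and capillary electrophoresis; DMSO serves as negative control and baseline.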

The nature of test [7]: ATG_SREBP_CIS: Attagene CIS-FACTORIAL HepG2 Assay for human Sterol Regulatory Element Binding (SREBP) (AID 2282962). The following applies: HepG2 Attagene cis-factorial SREBP reporter, mRNA; actives raise or lower the signal. Put shortly: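 Endogenous SREBP activity read as cis-element-driven reporter transcript in transiently transfected HepG2, 24 h post-dosing; quantified via RT-PCR plus capillary electrophoresis of fluorescent fragments. Gain or loss of signal fitted relative to DMSO baseline.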

Test [8] has as its target Signal transducer and activator of transcription 3 (Homo sapiens) (UniProt P40763). The experiment in a line: ATG_STAT3_CIS: Attagene CIS-FACTORIAL HepG2 Assay for human Signal Transducer and Activator of Transcription 3 (STAT3) (AID 2282963). The following applies: HepG2, Attagene cis-factorial STAT3 reporter transcription; actives raise or lower the signal. Put shortly:
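Readout: fluorescent reporter mRNA fragments resolved by capillary electrophoresis. Setup: HepG2 transfected with MRTUs reporting endogenous transcription-factor activity, dosed 24 h. Gain or loss of signal fitted bidirectionally against DMSO control.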

Test [9] can be described thus: ATG_TA_CIS: Attagene CIS-FACTORIAL HepG2 Assay for human TA Basal Promoter (AID 2282964). The following applies: HepG2 Attagene CIS-factorial TA basal promoter reporter; actives raise or lower the signal. In a few lines: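 Transfected HepG2, 24 h compound exposure; RNA → RT-PCR → FAM primer extension → HpaI cut → CE fluorescence. Gain/loss-of-signal fitted against DMSO negative control. Background-control readout.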

The nature of test [10]: ATG_TCF_b_cat_CIS: Attagene CIS-FACTORIAL HepG2 Assay for human T-Cell-Factor with beta-catenin (TCF/b-cat) (AID 2282965). The following applies: HepG2 TCF/beta-catenin cis-reporter transcription, actives raise or lower the signal. In a few lines: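 HepG2, transient MRTU transfection, cis-element-driven reporters (endogenous TFs). 24 h compound exposure. Readout: reporter mRNA by RT-PCR + 6-FAM primer extension, HpaI digest, capillary electrophoresis. Gain/loss fit vs DMSO baseline.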

The nature of test [11]: ATG_TAL_CIS: Attagene CIS-FACTORIAL HepG2 Assay for human TAL Basal Promoter (AID 2282966).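 Further: background control endpoint measuring basal TAL promoter reporter mRNA not a specific factor.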 The following applies: HepG2 Attagene cis-factorial TAL promoter reporter; actives raise or lower the signal. Put shortly: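 Transiently transfected HepG2 (cis-regulated reporter units), 24 h treatment, mRNA read by fluorescent CE after RT-PCR; bidirectional fit, DMSO baseline.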

Test [12] is described as follows: ATG_TGFb_CIS: Attagene CIS-FACTORIAL HepG2 Assay for human Transforming Growth Factor (TGF) (AID 2282967). The following applies: HepG2 Attagene CIS TGFb reporter, mRNA transcription; actives raise or lower the signal. In a few lines:
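Readout: fluorescently labeled reporter cDNA fragments resolved by capillary electrophoresis after RT-PCR. Transfected HepG2 cells dosed for 24 h; endogenous TF activity at TGFB1-linked cis element; gain or loss fitted relative to DMSO.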

Test [13] deals with Nuclear receptor subfamily 1 group I member 3 (Homo sapiens) (UniProt Q14994). The test is described as follows: ATG_CAR_TRANS: Attagene TRANS-FACTORIAL HepG2 Assay for human Constitutive Androstane Receptor (CAR) (AID 2282969; active means hit-call score of the fitted dose curve at least 0.9, where 1 is the maximum;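 further: activators raise reporter mRNA above DMSO so AC50 marks induction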). The following applies: HepG2 Attagene TRANS-FACTORIAL CAR reporter. Put shortly:
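Transiently transfected HepG2, multiplex TRANS reporters (CAR-Gal4 chimera driving GAL4-UAS reporter). 24 h dosing. Readout: reporter transcript by RT-PCR + capillary electrophoresis, fluorescence intensity; positive direction vs DMSO.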

The nature of test [14]: ATG_GAL4_TRANS: Attagene TRANS-FACTORIAL HepG2 Assay for GAL4 (Internal Marker) (AID 2282976; active means hit-call score of the fitted dose curve at least 0.9, where 1 is the maximum). The following applies: HepG2 Attagene TRANS GAL4 internal marker reporter. Put shortly:
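HepG2 cells transiently transfected with multiplexed GAL4-UAS reporter constructs were dosed for 24 h. Reporter mRNA was measured by RT-PCR, 6-FAM primer extension, HpaI digestion and capillary electrophoresis, and gain of signal was fitted relative to DMSO.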

In test [15] the target is X-box-binding protein 1 (Homo sapiens) (UniProt P17861). The experiment in a line: ATG_Xbp1_CIS: Attagene CIS-FACTORIAL HepG2 Assay for human X-box Binding Protein 1 (XBP1) (AID 2282972). The following applies: HepG2 XBP1 cis-element reporter, Attagene multiplex; actives raise or lower the signal. Put shortly:
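Reporter transcripts were quantified by RT-PCR with fluorescent primer extension and capillary electrophoresis after 24 h chemical exposure. Cells: transiently transfected HepG2 carrying cis-regulated reporter constructs; data fitted bidirectionally relative to DMSO.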

Test [16] in a line: ATG_M_19_TRANS: Attagene TRANS-FACTORIAL HepG2 Assay for M19 Transcription Factor (Internal Marker) (AID 2282974; active means hit-call score of the fitted dose curve at least 0.9, where 1 is the maximum). The following applies: HepG2 Attagene TRANS-FACTORIAL M19 internal marker reporter. In a few lines:
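After transfection of HepG2 with GAL4-UAS-driven reporter constructs, cells are dosed for 24 h. Total RNA is reverse-transcribed, reporter sequences PCR-amplified and labelled, then HpaI-digested and sized by capillary electrophoresis.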

Test [17] deals with Steroid hormone receptor ERR1 (Homo sapiens) (UniProt P11474). The experiment in a line: ATG_ERRa_TRANS: Attagene TRANS-FACTORIAL HepG2 Assay for human Estrogen-Related Receptor alpha (ERRa) (AID 2282971; active means hit-call score of the fitted dose curve at least 0.9, where 1 is the maximum). The following applies: HepG2 Attagene TRANS reporter, ERRa transactivation. Put shortly:
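HepG2 cells transiently transfected with multiplexed GAL4-UAS reporter units reading chimeric ERRa-Gal4 activity; 24 h compound exposure. Reporter mRNA measured by RT-PCR, 6-FAM labelling, HpaI digest and capillary electrophoresis; gain of signal fitted versus DMSO baseline.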

Test [18] can be described thus: ATG_VDRE_CIS: Attagene CIS-FACTORIAL HepG2 Assay for human Vitamin D Receptor Element (VDRE) (AID 2282968). The following applies: HepG2 VDRE cis-reporter transcription, actives raise or lower the signal. In a few lines:
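Transient MRTU transfection of HepG2, 24 h compound exposure. Readout: reporter transcripts via RT-PCR and capillary electrophoresis, fluorescence. Bidirectional fit vs DMSO.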

The target in test [19] is Estrogen receptor (Homo sapiens) (UniProt P03372). The experiment in a line: ATG_ERa_TRANS: Attagene TRANS-FACTORIAL HepG2 Assay for human Estrogen Receptor alpha (ERa) (AID 2282970; active means hit-call score of the fitted dose curve at least 0.9, where 1 is the maximum). The following applies: HepG2 Attagene TRANS ERa GAL4 reporter, mRNA. Put shortly: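 One of 30 multiplexed endpoints from a HepG2 TRANS system, this one reports ERa-Gal4-driven reporter mRNA. Transcripts were quantified 24 hours post-dosing by fluorescent RT-PCR and capillary electrophoresis, with activity scored as induction over DMSO.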

The structures appear in SMILES notation. Results filed as inconclusive are left out. Calls of active or inactive are those of the source. How the source made its calls, unless noted: active means hit-call score of the fitted dose curve at least 0.9, where 1 is the maximum; inactive means score below 0.9.

Our source for the outcome and AC50 values is PubChem BioAssay (EPA / NIEHS).

One may read the AC50 as the concentration giving half of the maximal activity seen.

Signal transducer and activator of transcription 3 (Homo sapiens), sequence (P40763 whole entry, looked up, the tested form may be a part): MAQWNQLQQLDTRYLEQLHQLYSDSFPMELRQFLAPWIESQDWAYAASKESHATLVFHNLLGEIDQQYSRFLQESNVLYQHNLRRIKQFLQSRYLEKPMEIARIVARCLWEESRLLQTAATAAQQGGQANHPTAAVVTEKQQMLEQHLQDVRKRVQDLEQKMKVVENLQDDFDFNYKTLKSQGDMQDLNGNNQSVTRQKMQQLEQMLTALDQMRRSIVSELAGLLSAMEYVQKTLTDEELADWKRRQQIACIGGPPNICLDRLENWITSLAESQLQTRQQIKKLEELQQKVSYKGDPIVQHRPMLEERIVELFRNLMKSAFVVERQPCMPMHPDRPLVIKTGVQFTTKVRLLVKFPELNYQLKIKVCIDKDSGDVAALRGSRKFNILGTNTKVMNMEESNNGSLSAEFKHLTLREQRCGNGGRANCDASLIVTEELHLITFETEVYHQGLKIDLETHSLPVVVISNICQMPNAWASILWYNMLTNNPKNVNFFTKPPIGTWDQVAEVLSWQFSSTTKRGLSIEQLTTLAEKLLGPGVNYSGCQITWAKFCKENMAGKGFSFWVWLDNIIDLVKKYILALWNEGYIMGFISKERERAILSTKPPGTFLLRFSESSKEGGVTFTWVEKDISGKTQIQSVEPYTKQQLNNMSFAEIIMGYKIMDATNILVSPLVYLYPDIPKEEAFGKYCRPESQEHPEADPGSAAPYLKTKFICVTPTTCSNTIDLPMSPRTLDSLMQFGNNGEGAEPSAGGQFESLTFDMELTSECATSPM
Paired box protein Pax-6 (Homo sapiens), sequence (P26367 whole entry, looked up): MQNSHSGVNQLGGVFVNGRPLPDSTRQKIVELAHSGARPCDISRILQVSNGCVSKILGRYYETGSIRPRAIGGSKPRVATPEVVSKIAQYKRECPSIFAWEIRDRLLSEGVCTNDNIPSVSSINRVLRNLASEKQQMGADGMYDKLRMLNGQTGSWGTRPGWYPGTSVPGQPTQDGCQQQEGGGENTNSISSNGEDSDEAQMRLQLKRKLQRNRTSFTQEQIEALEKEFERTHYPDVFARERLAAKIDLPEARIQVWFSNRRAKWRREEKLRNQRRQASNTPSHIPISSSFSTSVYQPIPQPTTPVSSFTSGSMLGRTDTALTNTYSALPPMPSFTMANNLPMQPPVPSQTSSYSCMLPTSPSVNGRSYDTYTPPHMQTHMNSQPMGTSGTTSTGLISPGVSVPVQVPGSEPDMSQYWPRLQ
X-box-binding protein 1 (Homo sapiens), sequence (P17861 whole entry, looked up): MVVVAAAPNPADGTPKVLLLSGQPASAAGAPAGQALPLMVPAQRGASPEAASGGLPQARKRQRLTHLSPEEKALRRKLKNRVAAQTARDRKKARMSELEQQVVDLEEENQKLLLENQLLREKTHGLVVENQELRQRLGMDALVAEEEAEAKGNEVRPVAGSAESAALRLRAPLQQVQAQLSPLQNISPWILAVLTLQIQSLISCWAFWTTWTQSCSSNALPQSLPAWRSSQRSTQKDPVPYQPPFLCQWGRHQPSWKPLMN
Transcription factor Sp1 (Homo sapiens), sequence (P08047 whole entry, looked up): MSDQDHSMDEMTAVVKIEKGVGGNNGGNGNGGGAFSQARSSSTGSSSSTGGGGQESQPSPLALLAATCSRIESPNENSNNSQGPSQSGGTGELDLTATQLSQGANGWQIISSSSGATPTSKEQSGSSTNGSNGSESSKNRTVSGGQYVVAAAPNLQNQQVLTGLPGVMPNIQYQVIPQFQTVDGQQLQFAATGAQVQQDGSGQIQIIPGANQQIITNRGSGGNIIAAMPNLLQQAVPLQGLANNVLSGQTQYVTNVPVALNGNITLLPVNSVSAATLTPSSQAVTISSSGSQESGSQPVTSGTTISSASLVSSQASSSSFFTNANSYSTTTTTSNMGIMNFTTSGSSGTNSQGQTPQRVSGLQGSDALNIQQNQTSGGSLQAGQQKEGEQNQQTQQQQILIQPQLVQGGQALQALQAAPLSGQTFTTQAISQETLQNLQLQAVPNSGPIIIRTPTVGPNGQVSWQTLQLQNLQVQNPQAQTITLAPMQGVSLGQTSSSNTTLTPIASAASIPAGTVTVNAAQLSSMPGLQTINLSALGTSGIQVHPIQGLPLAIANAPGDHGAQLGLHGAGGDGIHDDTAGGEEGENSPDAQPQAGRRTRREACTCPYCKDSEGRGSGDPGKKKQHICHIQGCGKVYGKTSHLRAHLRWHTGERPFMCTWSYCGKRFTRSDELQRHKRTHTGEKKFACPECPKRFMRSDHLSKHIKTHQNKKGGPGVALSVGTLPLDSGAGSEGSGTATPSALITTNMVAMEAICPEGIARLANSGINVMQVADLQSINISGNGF
Nuclear receptor subfamily 1 group I member 3 (Homo sapiens), sequence (Q14994 whole entry, looked up, the tested form may be a part): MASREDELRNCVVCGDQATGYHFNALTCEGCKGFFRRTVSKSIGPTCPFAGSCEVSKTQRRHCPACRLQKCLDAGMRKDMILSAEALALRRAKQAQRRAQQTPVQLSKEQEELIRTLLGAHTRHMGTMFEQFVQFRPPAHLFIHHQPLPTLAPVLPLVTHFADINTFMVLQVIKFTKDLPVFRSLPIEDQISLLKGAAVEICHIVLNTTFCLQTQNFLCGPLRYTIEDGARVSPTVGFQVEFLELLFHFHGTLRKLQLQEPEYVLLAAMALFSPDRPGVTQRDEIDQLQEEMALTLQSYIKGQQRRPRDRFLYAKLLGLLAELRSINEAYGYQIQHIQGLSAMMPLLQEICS
Estrogen receptor (Homo sapiens), sequence (P03372 whole entry, looked up, the tested form may be a part): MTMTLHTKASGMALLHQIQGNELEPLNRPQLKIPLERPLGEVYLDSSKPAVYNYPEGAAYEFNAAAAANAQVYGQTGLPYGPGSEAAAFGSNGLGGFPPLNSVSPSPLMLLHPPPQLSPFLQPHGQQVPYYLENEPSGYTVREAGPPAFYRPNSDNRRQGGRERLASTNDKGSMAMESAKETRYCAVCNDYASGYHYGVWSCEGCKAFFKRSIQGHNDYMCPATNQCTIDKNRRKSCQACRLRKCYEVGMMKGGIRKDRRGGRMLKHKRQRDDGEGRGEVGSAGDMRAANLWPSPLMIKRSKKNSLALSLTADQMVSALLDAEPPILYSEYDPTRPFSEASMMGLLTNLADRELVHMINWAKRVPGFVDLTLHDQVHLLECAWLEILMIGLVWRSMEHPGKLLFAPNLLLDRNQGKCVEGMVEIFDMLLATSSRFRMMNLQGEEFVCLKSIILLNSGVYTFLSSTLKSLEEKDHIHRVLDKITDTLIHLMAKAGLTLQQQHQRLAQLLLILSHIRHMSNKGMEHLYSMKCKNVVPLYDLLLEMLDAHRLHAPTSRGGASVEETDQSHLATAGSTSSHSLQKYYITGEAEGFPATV
Steroid hormone receptor ERR1 (Homo sapiens), sequence (P11474 whole entry, looked up, the tested form may be a part): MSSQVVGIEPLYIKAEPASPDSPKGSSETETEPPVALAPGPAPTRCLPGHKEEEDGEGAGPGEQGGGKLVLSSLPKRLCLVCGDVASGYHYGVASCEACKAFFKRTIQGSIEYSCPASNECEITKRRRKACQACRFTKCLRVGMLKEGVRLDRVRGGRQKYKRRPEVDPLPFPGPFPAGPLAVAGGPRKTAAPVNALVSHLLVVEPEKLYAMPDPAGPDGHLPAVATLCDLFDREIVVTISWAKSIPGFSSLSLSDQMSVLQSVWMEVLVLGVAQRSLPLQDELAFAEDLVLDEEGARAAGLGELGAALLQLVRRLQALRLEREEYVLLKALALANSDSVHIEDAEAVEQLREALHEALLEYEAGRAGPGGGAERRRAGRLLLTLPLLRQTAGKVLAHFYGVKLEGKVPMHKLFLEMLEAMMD

For the compound `COc1cc(C)cc(O)c1`, the compound was classed as inactive in [1], in test [3], in test [4], in test [5], in test [6] and in [7]. In addition, the call in test [8], in test [9], in test [10], in test [11], in test [12] and in test [13] was inactive. Moreover, the result in test [14] was inactive. For the same compound, the AC50 in test [2] was 20.5 µM (active).

As to `Cc1cccc(Nc2ccccc2C(=O)O)c1C`, the call in [1], in [4], in [5], in [6], in test [7] and in test [8] was inactive. Moreover, the result in test [9], in [11], in [12], in test [15] and in [16] was inactive. The figures for the AC50 in test [2], in [3] and in [10] were 14.1 µM (active), 18.2 µM (active) and 19.8 µM (active), respectively.

As for `CCC(C(=O)NC(N)=O)c1ccccc1` (stereo not drawn), the result in test [1], in test [2], in test [3], in test [4], in test [5] and in test [6] was inactive. For the same compound, the result in [7], in test [8], in [9], in [10], in test [11] and in [12] was inactive. The call in test [17], in test [15] and in test [16] was inactive.

In the case of `CC(=O)OCCC(C)CC(C)(C)C` (stereo not drawn), the compound was classed as inactive in [1], in [2], in test [3], in test [4], in [5] and in test [6]. For the same compound, the call in test [7], in [8], in test [9], in test [10], in [11] and in test [18] was inactive. Further, the call in test [13], in test [19] and in test [15] was inactive.

With `CCCCOCCOCCOCCOCCO`, the result in test [1], in test [3], in [4], in [5], in test [6] and in [7] was inactive. Also, the compound was called inactive in test [8], in test [9], in test [10], in [11], in [12] and in [18]. For the same compound, the result in test [15] and in [14] was inactive. Further, in test [2], the AC50 was 27.5 µM (active).
